Measured values published in PubChem BioAssay AID1159580 (chemical genetic matrix, 2015).
Hit rate of the full screen: of about 5,500 compounds, about 2,000 (36%) were called active. Inconclusive results (about 18%) are left out. Cut-off read from the data, not from the text of the source: active = normalized growth mostly below about 0.91 (no sharp cut-off); inconclusive = no clear call, values can overlap the other calls; inactive = mostly above about 0.92. Some of the results follow.

Test: chemical genetic growth profiling, strain panel (AID 1159580);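 note: tested at 20 µM; growth read once vehicle control cultures reached saturation at 30 °C; 1 = growth at the plate median or of vehicle wells; lower values mean less growth of the strain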
Settings: S. cerevisiae deletion strains, growth OD

Measured: normalized growth

COc1ccc(-c2c(OC)c3c(OC)c4c(cc3oc2=O)OC(C)(C)C=C4)cc1
inactive: locus YBR021W, strain FUR4, active compounds read low 1.08 | locus YBR229C, strain ROT2, active compounds read low 1.03 | locus YCL029C, strain bik1, active compounds read low 0.974 | locus YDL035C, strain GPR1, active compounds read low 1.09 | locus YDL074C, strain BRE1, active compounds read low 1.18 | locus YDL101C, strain DUN1, active compounds read low 0.99 | locus YDL185W, strain tfp1, active compounds read low 0.988 | locus YDL192W, strain arf1, active compounds read low 1.08 | locus YDR101C, strain arx1, active compounds read low 1.07 | locus YDR162C, strain NBP2, active compounds read low 1.06 | locus YDR318W, strain mcm21, active compounds read low 1 | locus YDR388W, active compounds read low 0.983 | locus YDR502C, strain sam2, active compounds read low 1.05 | locus YEL061C, strain CIN8, active compounds read low 1.02 | locus YER110C, active compounds read low 0.973 | locus YER155C, strain BEM2, active compounds read low 1.01 | locus YER167W, strain BCK2, active compounds read low 1.01 | locus YGL078C, strain dbp3, active compounds read low 1.02 | locus YGL086W, strain mad1, active compounds read low 1.05 | locus YGL248W, strain PDE1, active compounds read low 1.07 | locus YGR135W, strain pre9, active compounds read low 1.02 | locus YGR252W, strain gcn5, active compounds read low 1.21 | locus YHR030C, strain SLT2, active compounds read low 1 | locus YHR079C, strain IRE1 (second series), active compounds read low 0.991 | locus YHR094C, strain hxt1, active compounds read low 1 | locus YHR129C, strain ARP1, active compounds read low 1.02 | locus YHR200W, strain rpn10, active compounds read low 1.04 | locus YIL066C, strain RNR3, active compounds read low 1.01 | locus YIL073C, strain SPO22, active compounds read low 1.12 | locus YIL125W, strain kgd1, active compounds read low 1.02 | locus YIR030C, strain dcg1, active compounds read low 1.01 | locus YJL095W, strain BCK1, active compounds read low 1.08 | locus YJL134W, strain LCB3, active compounds read low 0.991 | locus YJL168C, strain set2, active compounds read low 1 | locus YJL187C, strain SWE1 (second series), active compounds read low 1 | locus YJR075W, strain HOC1, active compounds read low 1 | locus YKL009W, strain mrt4, active compounds read low 1.03 | locus YKL068W, active compounds read low 1.03 | locus YKL085W, strain MDH1 (second series), active compounds read low 1.04 | locus YKL085W, strain MDH1, active compounds read low 1.04 | locus YKL190W, strain CNB1, active compounds read low 0.988 | locus YKR001C, strain vps1, active compounds read low 1.09 | locus YLR039C, strain RIC1, active compounds read low 1.22 | locus YLR058C, strain SHM2, active compounds read low 1.01 | locus YLR102C, strain apc9, active compounds read low 0.972 | locus YLR268W, strain sec22, active compounds read low 1.04 | locus YLR330W, strain CHS5, active compounds read low 1.03 | locus YLR342W, strain FKS1 (second series), active compounds read low 1.03 | locus YLR371W, strain rom2, active compounds read low 0.992 | locus YML016C, strain PPZ1, active compounds read low 1.01 | locus YML032C, strain rad52, active compounds read low 0.987 | locus YML124C, strain tub3, active compounds read low 1.03 | locus YMR078C, strain ctf18, active compounds read low 0.993 | locus YMR223W, strain ubp8, active compounds read low 1.02 | locus YMR307W, strain GAS1, active compounds read low 1.32 | locus YNL067W, strain RPL9B, active compounds read low 1 | locus YNL153C, strain GIM3, active compounds read low 1.01 | locus YNL233W, strain BNI4, active compounds read low 1.05 | locus YNL250W, strain rad50, active compounds read low 0.999 | locus YNL271C, strain bni1, active compounds read low 1.03 | locus YNL298W, strain CLA4, active compounds read low 1.03 | locus YNL307C, strain MCK1, active compounds read low 0.967 | locus YNR052C, strain pop2, active compounds read low 1.02 | locus YOL012C, strain htz1 1.03 | locus YOL147C, strain pex11, active compounds read low 0.997 | locus YOR061W, strain CKA2, active compounds read low 1.02 | locus YOR069W, strain VPS5, active compounds read low 0.993 | locus YOR136W, strain idh2, active compounds read low 1 | locus YOR144C, strain elg1, active compounds read low 1.03 | locus YOR184W, strain ser1, active compounds read low 1.11 | locus YOR316C, strain cot1, active compounds read low 0.975 | locus YPL055C, strain LGE1, active compounds read low 1.16 | locus YPR119W, strain clb2, active compounds read low 0.978 | locus YPR141C, strain kar3, active compounds read low 1.03 | locus YPR163C, strain tif3, active compounds read low 1 | locus YPR167C, strain met16, active compounds read low 1.01 | strain wtn01, active compounds read low 1.07
active: locus YOL006C, strain TOP1, active compounds read low 1.54 [resistant]
